The values that follow come from PubChem BioAssay AID738 (SRMLSC, 2007).

In all, about 98,000 compounds went through this assay and about 4,900 (5%) were called active. Shown is part of a subset that was picked to be rich in actives. Unmarked numbers belong to inactive results. Cut-off read from the data, not from the text of the source: active = inhibition above about 30%; inactive = the rest.

This experiment in a line: growth inhibition of yeast control strain, primary screen, counter-screen for post-Golgi transport modulator project (AID 738). The conditions noted are these: efflux-deficient yeast background strain, growth absorbance A615, 16 h; at 10 µM; hits give high values. A general note: A counterscreen serves to expose hits that act by an unwanted route or on another target.
For `Cc1[nH]c(=O)c(C(=O)/C=C/c2ccccc2)c2c1CCCC2`, the inhibition was 24.5%.

As to `COc1ccc2[nH]c(=O)c(CN(Cc3nnnn3CCc3ccccc3)CC3CCCO3)cc2c1` (configuration not stated), the inhibition was 5.93%.

With `COC(=O)c1ccccc1NC(=O)CN(Cc1ccc(Cl)cc1)S(C)(=O)=O`, the inhibition was 20.7%.

Regarding `CCOC(=O)c1cc2cc(C)ccc2[nH]1`, the inhibition is 10.2%.

For the molecule `O=S(=O)(c1ccc(OCC(O)CN2CCN(c3ccccc3Cl)CC2)cc1)N1CCOCC1` (configuration not stated), the inhibition was -0.44%.

For the molecule `Cc1ccc(S(=O)(=O)N2CCC(C(=O)NCC3CCCO3)CC2)cc1` (configuration not stated), the inhibition is 11.9%.

As to `CCOc1[nH]n(-c2ccc(Cl)cc2)c(=O)c1C=Nc1ccc(O)cc1`, the inhibition is 1.52%.

For the molecule `Cn1c(SCc2nc3ccccc3s2)nnc1-c1ccc2c(c1)OCO2`, the inhibition is 33.8% (active).

Take `COc1ccc(C)cc1NC(=O)CCC(=O)Nc1nnc(C(F)(F)F)s1`: the inhibition is 0.61%.

Regarding `COc1ccc(NC(=O)Nc2ccc3nc(C)c(C)nc3c2)cc1`, the inhibition was 8.79%.

In the case of `O=C(Nc1ccccc1)c1nnsc1S(=O)(=O)c1ccc(Cl)cc1`, the inhibition was 97.8% (active).

For the molecule `Cc1cc(C)nc(NC(=O)Nc2ccccc2C(F)(F)F)n1`, the inhibition was 34.3% (active).

Take `Cc1nc(SCC(=O)N2CC(=O)Nc3ccccc32)c2c(C)c(C)sc2n1`: the inhibition was 2.3%.

Take `O=[N+]([O-])c1ccc(Oc2ccc(F)cc2Br)c2ccncc12`: the inhibition is 68.3% (active).

Regarding `O=C(COc1ccccc1F)NC1CC1`, the inhibition is -0.64%.

As for `O=C(CSc1nnnn1C1CCCC1)Nc1ccc2c(c1)OCCO2`, the inhibition is -2.44%.

In the case of `CC1=NN(C(=O)c2ccccc2Br)C(O)(c2cccnc2)C1` (configuration not stated), the inhibition is 9.36%.

For the molecule `C=CCNC(=O)c1csc(-c2ccccc2)n1`, the inhibition is -0.15%.

`COc1ccc(C(=O)Oc2cc(/C=N/NS(=O)(=O)c3ccc(C)cc3)ccc2OC)cc1`: the inhibition was 4.53%.

For the molecule `Cc1cccc(N2CCN(C(=O)CN(C)S(=O)(=O)c3ccc4c(c3)CCC(=O)N4)CC2)c1C`, the inhibition was 6.36%.

With `O=C(Cn1ccc([N+](=O)[O-])n1)NCc1cccs1`, the inhibition is 18.9%.

For `C=CCNc1nc(N)c(C(=C(C#N)C#N)c2ccccc2)s1`, the inhibition is 5.44%.

Consider `CS(=O)(=O)N(CC(O)Cn1c2ccccc2c2ccccc21)c1cccc2ccccc12` (configuration not stated), for which the inhibition was 46.2% (active).

For the molecule `O=C(CCc1ccccc1)NCc1cccnc1`, the inhibition was 6.95%.

Regarding `CCN(CC)c1ccc(/C=N/Nc2nc(C)cc(=O)[nH]2)cc1`, the inhibition was -2.13%.

Regarding `CCn1c(SCCC(C)C)nnc1-c1c[nH]c2ccccc12`, the inhibition was 56.1% (active).

Regarding `CSc1ccc(C#N)cc1NC(=O)c1ccc(Cl)cc1`, the inhibition was -4.75%.

As to `Cc1ccc2nc(SCc3nnc(-c4ccccc4[N+](=O)[O-])o3)c(C#N)cc2c1`, the inhibition is 23.2%.

For `Cc1ccc(Oc2ccc3c(c2)C(=O)N(c2cccc4cccnc24)C3=O)cc1`, the inhibition is 9.43%.

Take `CC1CC2=C(CC1/C=N/NC(N)=S)C(C)(C)CCC2` (configuration not stated): the inhibition is 90.2% (active).

As for `O=c1c2ccccc2nc2n1C(CSCc1cccc(C(F)(F)F)c1)CS2` (configuration not stated), the inhibition is 4.97%.

As to `CCc1nc(Nc2ccc3nccnc3c2)c2oc3ccccc3c2n1`, the inhibition was 4.28%.

On to `CC(=O)c1nn(-c2cccc(Br)c2)cc1C(=O)c1cccc2ccccc12`, for which the inhibition was 8.1%.

Turning to `CCC(=O)c1ccc(OCC(O)CN2CC(C)OC(C)C2)cc1` (configuration not stated), the inhibition was 30.9% (active).

Take `Cc1ccc2cc(CCNC(=O)c3c(-c4ccccc4Cl)noc3C)c(=O)[nH]c2c1`: the inhibition is 9.09%.

As to `O=C(Nc1cccc2ncccc12)C(Cl)(Cl)Cl`, the inhibition is 8.77%.

In the case of `CSc1cc(C)n(-c2ccccc2C)c(=S)c1C(C)=O`, the inhibition is 4.46%.

For the molecule `Cc1ccc(Cl)cc1NC(=O)COC(=O)C1CCCCC1`, the inhibition was -5.31%.

Consider `O=S(=O)(c1ccc(F)cc1)n1ccc(-c2cnc(-c3ccccc3)s2)n1`, for which the inhibition was 6.8%.

In the case of `CCOC(=O)c1ccc(N2C(=O)CC(N3CCC(C(=O)OCC)CC3)C2=O)cc1` (configuration not stated), the inhibition is 0%.

With `O=S(=O)(c1cnccc1N1CCN(/N=C/c2ccc(Br)cc2)CC1)N1CCCCC1`, the inhibition is -4.38%.

For `O=C1CC(NNc2ccccc2)C(=O)N1c1cccc(Cl)c1` (configuration not stated), the inhibition is -2.74%.

As for `O=C(/C=C/c1cc2c(cc1Br)OCO2)NCc1ccc(Cl)cc1`, the inhibition was 9.36%.

Consider `O=c1cc(C(F)(F)F)[nH]c(=O)n1C1CCCCC1`, for which the inhibition is 23.5%.

With `CCCc1nc2ccccc2c(C(=O)OCc2nnc(-c3cc(OC)c(OC)c(OC)c3)o2)c1CC`, the inhibition is 3.36%.

Take `CCOc1ccc2nc(NCCNS(=O)(=O)c3ccccc3)c(C#N)cc2c1`: the inhibition was -2.23%.

As for `CC(C)N(c1ccccc1)c1ncnc(NCCC(=O)O)c1[N+](=O)[O-]`, the inhibition was 5.97%.

With `COc1ccc(Cl)cc1NC(=O)CN(C)C(=O)CNC(=O)C12CC3CC(CC(C3)C1)C2`, the inhibition is 11.5%.

`O=C(Oc1ccc([N+](=O)[O-])cc1)c1ccc2ccccc2n1`: the inhibition is 41.8% (active).

Turning to `O=c1c2ccccc2oc2nc(C3CCCCC3)n(Cc3ccco3)c(=O)c12`, the inhibition was 78.7% (active).

`CCC(C)(C)n1nnnc1C(c1ccccc1OC)N1CCSCC1` (configuration not stated): the inhibition is 17.9%.

`COc1ccc(Cl)cc1C(=O)NCC#N`: the inhibition is 18.5%.

In the case of `Cc1nn(-c2ncc(C(F)(F)F)cc2Cl)c(=O)n1-c1ccccc1`, the inhibition was 10.2%.

As to `COc1ccc(C(=O)NNC(=O)c2cnccn2)cc1[N+](=O)[O-]`, the inhibition was 7.69%.

Turning to `CCOC(=O)c1c(NC(=O)c2ccc(N3CCOCC3)c([N+](=O)[O-])c2)sc(C)c1C`, the inhibition is 3.45%.

As for `O=C1c2ccccc2C2=Nc3ccccc3SC(c3ccccc3F)C12` (configuration not stated), the inhibition was 95.4% (active).

For `Cc1nn(C)c(Oc2ccc(Cl)cc2)c1C=O`, the inhibition is 2.69%.

Usually inhibition stands for the drop in the measured response relative to a control, in per cent.
